From ChEMBL document CHEMBL4513216, “Probing the Open Global Health Chemical Diversity Library for Multistage-Active Starting Points for Next-Generation Antimalarials” (ACS Infect Dis, 2020)
Among all 69,000 compounds or so, about 8,600 (12%) showed an effect of 50% or more. The sample holds strong results, similar compounds and a random draw of the others, so the mix is not that of the screen.

These molecules were tested on Plasmodium berghei (assay: Screen against P. berghei liver stage (PbLuc), transformed with Luciferase, at 10uM). Settings: tested at 10 uM.
Type: functional, HepG2

| Structure (SMILES) | INHIBITION [%] |
| --- | --- |
| CN1CC2(CCN(c3ncnc4c3CCNC4)CC2)OC1=O | 49.5 |
| CCN1CCN(CCCNC(=O)NC(C)c2nncn2C)CC1 (centres undefined) | 40 |
| CC(C)C(C)n1nccc1NC(=O)Cn1cnc2ccccc21 (centres undefined) | -8.99 |
| COc1cc(OC)c(C2CC(=O)Oc3cc(C)[nH]c(=O)c32)cc1OC (centres undefined) | 4.07 |
| COC(=O)N1CCC2(CC1)CC(c1ccccc1)CN(C)C2 (centres undefined) | 39.4 |
| COc1ccc(C)c(NC(=O)NCc2ncnn2C)c1 | 51.1 |
| OCCC1CN(c2ncnc3[nH]cnc23)CCN1Cc1ccccc1F (centres undefined) | 10.3 |
| COc1ccccc1CNC(Cc1cccs1)c1nc(C)c(C)s1 (centres undefined) | 55.6 |
| CNC(=O)c1cccnc1NCc1ccc(Cn2cccn2)cc1 | 21.9 |
| CC1CN(CC(=O)NC(C2CC2)C2CC2)CCN1Cc1nccn1C (centres undefined) | -43.05 |
| CN(C)C(=O)N1CCC(c2nc3ccc(N4CCCC4)cn3n2)CC1 | 47.9 |
| O=C1CC(N(C(=O)c2ccc(Cl)c(Cl)c2)C2CC2)C(=O)N1 (centres undefined) | 31.8 |
| Cc1csc(N2CCC(CCN3CCCC3=O)CC2)n1 | -40.5 |
| Cc1n[nH]c(C)c1NC(=O)CN1CCCC1Cn1cncn1 (centres undefined) | 30 |
| O=S(=O)(C1CC1)N1CCc2ncnc(N3CCCC3)c2CC1 | -17.7 |
| CN(C)C(=O)N1CCOCC2(CCN(c3ncccn3)C2)C1 (centres undefined) | -5.29 |
| O=C(CCc1cc2n(n1)CCNC2)NCCS(=O)(=O)N1CCCC1 | -18.1 |
| Cc1ccoc1C(=O)N1CCC(n2cc(CO)nn2)CC1 | -37.8 |
| Cc1cccc(C(=O)N2CC[C@]3(C[C@H](OCc4ccccn4)CO3)C2)c1 | 71.9 |
| CCNCc1ccc(OCc2ccc3c(c2)OCCO3)cc1 | 67.3 |
| COC(=O)c1ccc(C2SC(C)=Nc3c2c(=O)[nH]n3C2CCCC2)cc1 (centres undefined) | 76.3 |
| CCc1cc(NCc2cc(CC(C)C)on2)n2nccc2n1 | 26.8 |
| CCSc1ncc(-c2cc(C3CCC3)nc(N)c2C#N)cn1 | 48.5 |
| Fc1ccc(N2CCCN(Cc3ccc(-c4cc[nH]n4)o3)CC2)cc1 | 23.7 |
| CNC(=O)CN1CCCC(Cc2ccccc2OC)C1 (centres undefined) | 59 |

| Structure (SMILES) | INHIBITION [%] |
| --- | --- |
| Cc1noc(CCCC(=O)NCCc2cc3ccccc3[nH]2)n1 | 7.18 |
| CCc1[nH]c2c(CNC(=O)C3CCC(=O)NC3)cc(C)cc2c1C (centres undefined) | -8.75 |
| c1cnc(-c2nc(CN3CCCC(Cn4cncn4)C3)cs2)nc1 (centres undefined) | 15.6 |
| O=c1c2cccc(C(F)(F)F)c2ncn1CCN1CCNCC1 | -100 |
| OCC1(O)CCN(Cc2noc(-c3ccccc3)n2)CC1 | 20.3 |
| CN(C)[C@@H]1CN(C(=O)c2ccc3ccccc3n2)C[C@H]1O | 14.7 |
| Cc1n[nH]c(C)c1CCC(=O)N(C)Cc1cn[nH]c1-c1ccc(F)cc1 | 11.8 |
| Cc1nc(C)c(C(=O)NCCNC(=O)Cc2ccc(F)cc2)s1 | -29.9 |
| Cc1cc(C(F)(F)F)nc(C2CCCN2S(C)(=O)=O)n1 (centres undefined) | 20.2 |
| c1csc(CN2Cc3nccn3CC(Cn3cncn3)C2)c1 (centres undefined) | -22.1 |
| CC(C)CCN1Cc2c(C(=O)O)ncn2-c2ccccc2S1(=O)=O | 31.8 |
| O=C(NCCc1noc(C2CCCO2)n1)c1cn2ccsc2n1 (centres undefined) | 39.9 |
| COCCCNC(=O)Cn1c(C)cc(=O)n2nc(-c3cccs3)nc12 | 49.1 |
| Cc1nnc(-c2cccc(C#N)c2)n1C1CCN(C2CC2)C1=O (centres undefined) | -25.7 |
| Cc1oc(-c2ccco2)nc1CN1CCc2cnc(C(C)C)nc2C1 | 21.9 |
| CS(=O)(=O)c1ccc(CNC2CCCN(c3cccnn3)C2)cc1 (centres undefined) | 39.5 |
| COCCOCC(=O)Nc1ccnn1-c1ccc(Cl)cc1 | 54.6 |
| CCC[C@@H]1CN(C(=O)c2cnc3ccccc3c2)C[C@H]1NS(C)(=O)=O | 51.1 |
| CC(=O)NC1CCN(c2nc(N(C)C)nc3c2CCN(C(C)=O)C3)CC1 | 58.9 |
| O=C(NCC1CC1)C1CN(Cc2ccncc2)Cc2ccnn2C1 (centres undefined) | -2.35 |
| Cc1cccc(C(=O)N2C[C@@H]3C(CC(=O)Nc4cccnc4)[C@@H]3C2)n1 (some centres undefined) | 30.9 |
| CCCc1nc(CN2CCCC2c2cnn(C)c2)cs1 (centres undefined) | -32 |
| Cc1noc(C)c1CNC(=O)Nc1ccc(N2CCOC(C)C2)cc1 (centres undefined) | 5.94 |
| CCC[C@@H]1CN(C(=O)c2cc3ccccc3cc2O)C[C@H]1N(C)C | 51.5 |
| Cc1nccn1-c1cccc(C2CCCN(C(=O)c3cc[nH]n3)C2)n1 (centres undefined) | 53.8 |

| Structure (SMILES) | INHIBITION [%] |
| --- | --- |
| CCc1nnc(NC(=O)Cc2c(C)nc(C)[nH]c2=O)s1 | 13.75 |
| CNC(=O)[C@H]1C[C@H]2CN(C(=O)Nc3ccc(F)cc3)C[C@@H]1O2 | 13.4 |
| CN(Cc1cnn(C)c1)C1CCCN(Cc2noc(C3CC3)n2)C1 (centres undefined) | 14.9 |
| O=C(NCCCc1ccncc1)C1CCCN(Cc2ccco2)C1 (centres undefined) | 19.5 |
| CC(Oc1cccc(Cl)c1)C(=O)Nc1cnn(CCN(C)C)c1 (centres undefined) | 60 |
| Cc1nc(C)n(CC2CCCN2Cc2nc(-c3ccsc3)no2)n1 (centres undefined) | 46.8 |
| Cc1cc(C)nc(N2CCC(CNC(=O)c3cnccn3)CC2)n1 | -51.4 |
| C/N=C1\c2cc3cc(OC)ccc3n2CCN1C | -6.09 |
| COc1cc(N2CCCC(c3nccn3Cc3cccnc3)C2)ncn1 (centres undefined) | 2.69 |
| C=C1C(C)(C)[C@@H]2CC[C@]1(C(=O)N1CCC(n3cc(CO)nn3)CC1)C2 | 54.5 |
| CC(=O)Nc1nc(-c2ccccc2)c[nH]1 | 58.1 |
| COc1ccc(CCC2CCCN(C(=O)c3cnc(N)nc3C)C2)cc1 (centres undefined) | 34.9 |
| c1ccc(CN2CCCC(Cn3cncn3)C2)nc1 (centres undefined) | 24 |
| Cn1cc(CN2CCC[C@]3(C(=O)O)CN(c4ncccn4)C[C@@H]3C2)cn1 | -44.2 |
| Cc1ccc(-c2nc(CN3CCCCC3Cn3cncn3)no2)cc1 (centres undefined) | 21.5 |
| CCc1c(C)nc(-n2nc(-c3cccs3)cc2N)[nH]c1=O | -90.8 |
| Clc1cccc(C2CCN(c3ncnc4c3CCNC4)C2)c1 (centres undefined) | 83 |
| c1cncc(-c2ccc3c(c2)CCC32CCN(Cc3ccco3)CC2)c1 | 26.5 |
| COCCN1CCOCC12CCN(C(=O)c1ccoc1)CC2 | 21.8 |
| O=C(c1ccncn1)N1CCC[C@]2(C[C@@H](OCC3CC3)CO2)C1 | 42.7 |
| Cc1ccc(NC(=O)[C@H]2C[C@H](C(=O)O)CN(CC3CC3)C2)cn1 | 39.4 |
| Cc1ccc2nc(C3CCN(CC(C)C)CC3)nc(O)c2c1 | -8.07 |
| CCc1c(C(=O)NC2CCS(=O)(=O)C2)cnn1-c1ccc(C)cc1 (centres undefined) | -17 |
| CC(=O)N1CCC(CCc2ccnc(NC(=O)c3ccccn3)c2)CC1 | 21.95 |
